Here are results for eight compounds from PubChem BioAssay (Tox21).

Experiment [1] can be described thus: qHTS assay to identify small molecule antagonists of the thyroid receptor (TR) signaling pathway (AID 743065). Further: series mostly up to about 70 µM; nearly all actives have a fitted effect of over 55% in size. The method, boiled down:
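GH3.TRE-Luc rat pituitary cells carrying two TR response elements driving luciferase were plated for 4 h, given compound plus 1 nM T3 (final), and incubated 23.5 h at 37 C. ONE-Glo luminescence measured reporter inhibition; CellTiter-Fluor fluorescence tracked cytotoxicity.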
In general terms: In qHTS, concentration-response curves come from the screen itself.

Experiment [2] concerns thyroid hormone receptor (rat, GH3 cells). Kind of experiment: qHTS assay to identify small molecule agonists of the thyroid receptor (TR) signaling pathway (AID 743066; calls by dose curve).
In experiment [3] the target is Estrogen receptor (Homo sapiens) (UniProt P03372). Briefly: qHTS assay to identify small molecule antagonists of the estrogen receptor alpha (ER-alpha) signaling pathway (AID 743069; active means well fitted curve in the direction sought with a large enough effect in the signal ratio in the repeat runs, not every such curve was filed as active; the % refers to the signal ratio). Put shortly: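 Estradiol-stimulated ER-alpha-UAS-bla HEK293 cells, 18 hr compound exposure at 37C. LiveBLAzer B/G substrate, 2 hr RT, fluorescence read.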
Estrogen receptor (Homo sapiens), sequence (P03372 whole entry, looked up): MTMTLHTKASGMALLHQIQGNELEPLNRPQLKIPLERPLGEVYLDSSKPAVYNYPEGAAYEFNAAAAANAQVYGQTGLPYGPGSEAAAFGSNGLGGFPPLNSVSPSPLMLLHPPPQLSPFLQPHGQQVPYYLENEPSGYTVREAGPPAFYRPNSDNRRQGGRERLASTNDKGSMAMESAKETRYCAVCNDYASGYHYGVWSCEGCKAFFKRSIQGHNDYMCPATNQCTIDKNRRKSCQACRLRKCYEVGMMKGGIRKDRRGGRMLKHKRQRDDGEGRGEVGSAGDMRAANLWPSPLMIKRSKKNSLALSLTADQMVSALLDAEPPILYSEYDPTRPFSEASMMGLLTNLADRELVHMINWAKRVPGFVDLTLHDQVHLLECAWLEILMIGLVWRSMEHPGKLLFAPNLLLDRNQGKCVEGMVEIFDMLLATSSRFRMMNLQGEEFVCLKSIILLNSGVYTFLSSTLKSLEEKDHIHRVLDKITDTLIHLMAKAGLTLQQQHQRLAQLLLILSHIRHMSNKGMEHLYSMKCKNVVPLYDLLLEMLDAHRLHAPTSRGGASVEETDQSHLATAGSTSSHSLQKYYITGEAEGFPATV
Experiment [4] in a line: qHTS assay to identify small molecule antagonists of the estrogen receptor alpha (ER-alpha) signaling pathway - cell viability counter screen (AID 743074; calls by dose curve;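 further: HEK293 cells carrying ER-alpha-UAS-bla reporter stimulated with 17beta-estradiol; nearly all actives have a fitted effect of over 45% in size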).
Experiment [5] concerns the target Estrogen receptor (Homo sapiens) (UniProt P03372). Kind of experiment: qHTS assay to identify small molecule agonists of the estrogen receptor alpha (ER-alpha) signaling pathway (AID 743075; calls by dose curve;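 further: HEK293 GripTite cells with ER-alpha and UAS-driven beta-lactamase reporter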).
Experiment [6] shares this target. Briefly: qHTS assay to identify small molecule agonists of the estrogen receptor alpha (ER-alpha) signaling pathway using the BG1 cell line (AID 743079). Further: nearly all actives have a fitted effect of over 20% in size.
Experiment [7] is described as follows: qHTS assay to identify small molecule antagonists of the estrogen receptor alpha (ER-alpha) signaling pathway using the BG1 cell line (AID 743080; calls by dose curve;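 further: BG1 cells stimulated with 17beta-estradiol alongside compound; series mostly up to about 70 µM; nearly all actives have a fitted effect of over 25% in size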). The method, boiled down: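 After 5 days in phenol-red-free 10% charcoal-stripped FBS medium, BG1-Luc-4E2 cells were seeded, left 24 h at 37 C, co-treated with compounds and 17beta-estradiol for 21.5 h, then assayed for viability and luciferase.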

The nature of experiment [8]: qHTS assay to identify small molecule antagonists of the estrogen receptor alpha (ER-alpha) signaling pathway using the BG1 cell line - cell viability counter screen (AID 743081).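 Further: compound given together with 17beta-estradiol as the ER stimulus; series mostly up to about 70 µM; nearly all actives have a fitted effect of over 45% in size.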
Experiment [9] addresses Aromatase (Homo sapiens) (UniProt P11511). Kind of experiment: qHTS assay to identify aromatase inhibitors (AID 743083). Further: series mostly up to about 70 µM; nearly all actives have a fitted effect of over 55% in size.
A short description of experiment [10]: qHTS assay to identify aromatase inhibitors - cell viability counter screen (AID 743084).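 Further: cells stimulated with testosterone during compound exposure; nearly all actives have a fitted effect of over 55% in size.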
Experiment [11] concerns the target Aryl hydrocarbon receptor (Homo sapiens) (UniProt P35869). Briefly: qHTS assay to identify small molecule that activate the aryl hydrocarbon receptor (AhR) signaling pathway (AID 743085). Further: nearly all actives have a fitted effect of over 15% in size. Further: potency means the concentration at half of the fitted maximal effect.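 On activation: HG2L7.5c1 human HepG2 liver cells with stably integrated DRE-driven firefly reporter; series mostly up to about 70 µM.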 Put shortly: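 24 h compound exposure, 37C, HepG2-derived HG2L7.5c1 cells with DRE-responsive luciferase. Readouts: fluorescence viability, then luminescence at room temperature after 30 min.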

The nature of experiment [12]: qHTS assay to identify small molecule that activate the aryl hydrocarbon receptor (AhR) signaling pathway - cell viability counter screen (AID 743086).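 Further: HepG2 liver cells carrying the AhR DRE luciferase reporter; series mostly up to about 70 µM; nearly all actives have a fitted effect of over 45% in size.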 The method, boiled down: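 HepG2-AhR-luc (HG2L7.5c1) cells, 4000/well, were preincubated 5 h at 37C, exposed to compound in qHTS format for 24 hr at 37C, then given CellTiter-Fluor for 30 min; viability was read as fluorescence in the reporter wells.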

In experiment [13] the target is Peroxisome proliferator-activated receptor gamma (Homo sapiens) (UniProt P37231). Briefly: qHTS assay to identify small molecule agonists of the peroxisome proliferator-activated receptor gamma (PPARg) signaling pathway (AID 743094; active means well fitted activation curve with a large enough effect in the signal ratio in the repeat runs, not every such curve was filed as active; the % refers to the signal ratio). Put shortly: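 Quantitative HTS agonist mode: stable HEK293H line with UAS-beta-lactamase reporter under PPARg control, 17 h compound exposure at 37C, fluorescence after 1 h FRET substrate loading at room temperature.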
Peroxisome proliferator-activated receptor gamma (Homo sapiens), sequence (P37231 whole entry, looked up): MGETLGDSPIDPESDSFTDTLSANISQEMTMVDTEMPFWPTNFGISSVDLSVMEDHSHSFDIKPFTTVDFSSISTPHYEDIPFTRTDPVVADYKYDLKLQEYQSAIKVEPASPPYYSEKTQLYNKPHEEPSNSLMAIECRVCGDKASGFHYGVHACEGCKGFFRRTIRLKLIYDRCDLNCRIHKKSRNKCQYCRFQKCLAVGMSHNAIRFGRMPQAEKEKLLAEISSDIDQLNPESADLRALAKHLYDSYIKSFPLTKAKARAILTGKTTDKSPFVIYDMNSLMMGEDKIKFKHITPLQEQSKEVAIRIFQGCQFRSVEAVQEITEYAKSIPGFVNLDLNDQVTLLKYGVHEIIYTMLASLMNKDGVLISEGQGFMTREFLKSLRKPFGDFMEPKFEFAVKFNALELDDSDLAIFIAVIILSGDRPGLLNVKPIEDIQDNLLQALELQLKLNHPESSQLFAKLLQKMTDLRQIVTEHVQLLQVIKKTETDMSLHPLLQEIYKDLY

The nature of experiment [14]: qHTS assay to identify small molecule antagonists of the peroxisome proliferator-activated receptor gamma (PPARg) signaling pathway - cell viability counter screen (AID 743194). Further: nearly all actives have a fitted effect of over 55% in size. The method, boiled down:
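PPARg-UAS-bla HEK293H cells were plated, rested 5 h at 37 C, then treated with compounds plus rosiglitazone (50 nM final) for 17 h at 37 C; viability was then read by CellTiter-Glo luminescence after 30 min at room temperature.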

Experiment [15] can be described thus: qHTS assay for small molecule agonists of the antioxidant response element (ARE) signaling pathway (AID 743202; active means well fitted activation curve with a large enough effect in the signal ratio in the repeat runs, not every such curve was filed as active; the % refers to the signal ratio). Put shortly:
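Compounds delivered in DMSO to ARE-bla HepG2 cells (2,000 cells/well, pre-incubated 5 h) and left 16 h at 37 C. LiveBLAzer B/G FRET substrate then added for 2 h at RT before fluorescence reading.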

Experiment [16] can be described thus: qHTS assay for small molecule agonists of the antioxidant response element (ARE) signaling pathway - cell viability counter screen (AID 743203; calls by dose curve; further: nearly all actives have a fitted effect of over 55% in size). Put shortly:
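Seeded at 2,000 cells/well, ARE-bla HepG2 cells were incubated 5 hrs before compound addition. After 16 hrs of treatment at 37C with 5% CO2, CellTiter-Glo reagent was added and luminescence read 30 min later.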

Experiment [17] is described as follows: qHTS assay for small molecule activators of the heat shock response signaling pathway - cell viability counter screen (AID 743209). Further: nearly all actives have a fitted effect of over 50% in size. The method, boiled down:
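First, HSE-bla HeLa cells were seeded at 1500 cells/well and kept overnight at 37 C. Next, compounds were pinned in and incubated 5 h. After the FRET substrate step, CellTiter-Glo was added and luminescence read 30 min later.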

Experiment [18] can be described thus: qHTS assay for small molecule activators of the heat shock response signaling pathway (AID 743210; active means well fitted activation curve with a large enough effect in the signal ratio in the repeat runs, with a control signal flat, not every such curve was filed as active; the % refers to the signal ratio;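 further: HeLa cells with beta-lactamase reporter driven by heat shock elements; series mostly up to about 63 µM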). Put shortly: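 Reporter gene assay: HeLa cells stably bearing an HSE-bla construct, compound treatment 5 h at 37 C, LiveBLAzer substrate 2.5 h at RT, fluorescence intensity.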
Experiment [19] can be described thus: qHTS assay to identify small molecule agonists of the peroxisome proliferator-activated receptor delta (PPARd) signaling pathway - cell viability counter screen (AID 743211). Further: nearly all actives have a fitted effect of over 55% in size. The method, boiled down: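 Luminescent ATP viability assay (CellTiter-Glo, 30 min RT) in UAS-bla HEK293H cells carrying the PPAR delta reporter construct, 3000 cells/well, after a 17 h compound treatment at 37 C.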

Experiment [20] addresses Peroxisome proliferator-activated receptor gamma (Homo sapiens) (UniProt P37231). Kind of experiment: qHTS assay to identify small molecule antagonists of the peroxisome proliferator-activated receptor gamma (PPARg) signaling pathway (AID 743191; calls by dose curve; further: series mostly up to about 63 µM; nearly all actives have a fitted effect of over 30% in size). Put shortly: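 GeneBLAzer PPARg UAS-bla HEK293H cells carrying a UAS-driven beta-lactamase reporter were plated at 3000 cells/well, preincubated 5 h at 37C, then given compound for 17 h at 37C; LiveBLAzer B/G FRET substrate was read after 1 h at room temperature.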

Structures are written as SMILES. Records with an inconclusive call do not appear. Activity calls are given as the source filed them. Unless noted, the call rests on the fitted dose curve; in most records, active means well fitted curve in the direction sought with a large enough effect in the repeat runs; inconclusive means weak or mixed curves; inactive means no such curve, though single readings can be large; an effect the other way counts as inactive or inconclusive.

Aryl hydrocarbon receptor (Homo sapiens), sequence (P35869 whole entry, looked up): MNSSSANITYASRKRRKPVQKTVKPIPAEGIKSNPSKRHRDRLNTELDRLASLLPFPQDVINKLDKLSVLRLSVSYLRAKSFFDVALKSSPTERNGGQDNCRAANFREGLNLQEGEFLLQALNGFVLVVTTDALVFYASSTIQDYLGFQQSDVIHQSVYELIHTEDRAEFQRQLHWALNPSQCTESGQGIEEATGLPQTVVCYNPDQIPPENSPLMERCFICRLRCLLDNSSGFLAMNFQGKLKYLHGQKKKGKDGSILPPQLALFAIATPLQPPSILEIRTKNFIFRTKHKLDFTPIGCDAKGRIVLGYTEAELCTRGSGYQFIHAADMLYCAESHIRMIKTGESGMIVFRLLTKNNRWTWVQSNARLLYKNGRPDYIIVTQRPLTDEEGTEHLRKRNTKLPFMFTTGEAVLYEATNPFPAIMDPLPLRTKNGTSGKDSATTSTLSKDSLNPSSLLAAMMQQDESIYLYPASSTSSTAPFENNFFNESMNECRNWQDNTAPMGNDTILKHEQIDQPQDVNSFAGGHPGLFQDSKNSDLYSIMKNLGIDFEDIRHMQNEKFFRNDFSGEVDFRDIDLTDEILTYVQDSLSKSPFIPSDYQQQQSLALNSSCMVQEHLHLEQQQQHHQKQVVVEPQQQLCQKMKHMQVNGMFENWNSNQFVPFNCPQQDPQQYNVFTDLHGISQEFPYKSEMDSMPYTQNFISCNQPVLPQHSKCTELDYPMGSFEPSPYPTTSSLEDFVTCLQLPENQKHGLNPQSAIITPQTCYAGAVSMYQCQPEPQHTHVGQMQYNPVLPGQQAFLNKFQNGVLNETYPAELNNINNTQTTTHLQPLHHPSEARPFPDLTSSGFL
Aromatase (Homo sapiens), sequence (P11511 whole entry, looked up): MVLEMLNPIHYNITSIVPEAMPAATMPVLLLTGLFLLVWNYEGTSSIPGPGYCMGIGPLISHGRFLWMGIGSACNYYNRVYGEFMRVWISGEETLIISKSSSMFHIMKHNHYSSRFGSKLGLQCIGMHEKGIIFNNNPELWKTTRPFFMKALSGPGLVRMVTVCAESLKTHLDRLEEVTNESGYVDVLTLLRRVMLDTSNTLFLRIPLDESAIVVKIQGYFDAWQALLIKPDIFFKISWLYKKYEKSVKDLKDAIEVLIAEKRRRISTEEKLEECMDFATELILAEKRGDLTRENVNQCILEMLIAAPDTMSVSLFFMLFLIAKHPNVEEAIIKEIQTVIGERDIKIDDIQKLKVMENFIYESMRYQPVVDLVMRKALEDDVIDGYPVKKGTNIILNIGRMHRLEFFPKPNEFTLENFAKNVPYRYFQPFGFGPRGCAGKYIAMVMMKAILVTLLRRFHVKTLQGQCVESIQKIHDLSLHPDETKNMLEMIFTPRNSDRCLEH

For the compound `CCCCC(CC)COC(=O)COc1cc(Cl)c(Cl)cc1Cl` (stereo unspecified), the Potency entry in [1], in experiment [3], in [4], in experiment [6], in experiment [8] and in experiment [9] was “inactive” throughout. Besides, the Potency result in experiment [10], in [11], in experiment [13], in experiment [14], in experiment [15] and in experiment [16] was “inactive” in each case. In addition, the Potency result in experiment [18] and in experiment [19] was “inactive” throughout. The compound was called inactive in experiment [2], in [5], in [7], in experiment [12] and in experiment [17].

Regarding `O=C1CCCCC1C1CCCCC1` (stereo unspecified), the Potency result in experiment [1], in experiment [3], in experiment [4], in experiment [6], in experiment [8] and in experiment [9] was “inactive” each time. The Potency entry in experiment [10], in experiment [11], in experiment [13], in experiment [14], in [15] and in experiment [16] was “inactive” each time. Besides, the Potency result in [18] and in [19] was “inactive” in each case. Besides, the call in experiment [2], in experiment [5], in [7], in [12] and in experiment [17] was inactive.

With `CCCCCCCOC(=O)CCC`, the Potency entry in [1], in experiment [3], in [4], in experiment [6], in [8] and in [9] was “inactive” throughout. In addition, the Potency entry in experiment [10], in experiment [11], in experiment [13], in [14], in experiment [15] and in [16] was “inactive” each time. Further, the Potency result in experiment [18] and in experiment [19] was “inactive” each time. Further, the result in experiment [2], in experiment [5], in experiment [7], in experiment [12] and in [17] was inactive.

`CCOC(=O)[C@H](CCc1ccccc1)N[C@@H](C)C(=O)N1Cc2cc(OC)c(OC)cc2C[C@H]1C(=O)O`: the Potency result in [1], in experiment [3], in experiment [4], in [6], in experiment [8] and in [9] was “inactive” throughout. Besides, the Potency result in [10], in experiment [20], in experiment [14], in experiment [16], in experiment [18] and in [19] was “inactive” each time. Moreover, the compound was called inactive in [2], in experiment [5], in experiment [7], in experiment [12] and in experiment [17]. Besides, in experiment [11], the Potency is 9.44 µM (active).

For `CC(C)(CO)[C@@H](O)C(=O)NCCC(=O)O`, the Potency result in experiment [1], in experiment [3], in [4], in [6], in experiment [8] and in [9] was “inactive” throughout. The Potency entry in [10], in experiment [11], in experiment [13], in experiment [20], in experiment [14] and in experiment [16] was “inactive” throughout. The Potency result in experiment [18] and in experiment [19] was “inactive” in each case. For the same compound, the outcome in [2], in [5], in experiment [7], in experiment [12] and in experiment [17] was inactive.

As for `CC1=CC(=O)CC(C)(C)C1=O`, the Potency entry in experiment [1], in [3], in [4], in experiment [6], in experiment [8] and in experiment [9] was “inactive” each time. In addition, the Potency result in experiment [10], in experiment [11], in experiment [13], in [20], in experiment [14] and in [16] was “inactive” throughout. Moreover, the Potency entry in experiment [18] and in [19] was “inactive” throughout. Also, the outcome in experiment [2], in experiment [5], in experiment [7], in experiment [12] and in [17] was inactive.

In the case of `CCCCCCCCCC/C=C/C#N`, the Potency entry in [1], in [3], in [4], in experiment [6], in experiment [8] and in experiment [9] was “inactive” each time. For the same compound, the Potency result in experiment [10], in [11], in [13], in [20], in [14] and in experiment [16] was “inactive” throughout. Moreover, the Potency entry in experiment [19] is “inactive”. In addition, the outcome in [2], in experiment [5], in [7], in [12] and in [17] was inactive.

Turning to `CO[C@@]1(NC(=O)CSCC#N)C(=O)N2C(C(=O)O)=C(CSc3nnnn3C)CS[C@@H]21`, the Potency entry in experiment [1], in experiment [3], in [4], in [6], in [8] and in experiment [9] was “inactive” throughout. In addition, the Potency entry in [10], in experiment [11], in [13], in experiment [20], in experiment [14] and in experiment [15] was “inactive” in each case. The Potency entry in experiment [16], in experiment [18] and in experiment [19] was “inactive” in each case. The result in experiment [2], in experiment [5], in [7], in experiment [12] and in experiment [17] was inactive.
